Screening results as filed in PubChem BioAssay.
Pf growth 48h = Primary qHTS for delayed death inhibitors of the malarial parasite plastid, 48 hour incubation. 5.9% of 310,000 active. AID 504832, 2011. P. falciparum luciferase growth in erythrocytes, 48 h. Potency, µM (doses to about 28.7 µM), inactives show top-dose activity change, negative = inhibition, most hits filed as inhibitors; further: potency means the concentration at half of the fitted maximal effect; on the % scale 0 is the no-effect control and ±100 the full control effect
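Luminescence readout; reporter = integrated firefly luciferase in P. falciparum. RBC culture at 2% hematocrit, 0.1% parasitemia final, 37 C/5% CO2; decreased signal taken as growth inhibition.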
AMA1 RON2 block = qHTS for Inhibitors of AMA1-RON; Towards Development of Antimalarial Drug Lead: Primary Screen | Plasmodium falciparum AMA1 (3D7) - RON2 peptide interaction | AlphaScreen AMA1-biotinylated RON2 peptide binding | Potency, µM (titrated, usually from 58.2 µM), for inactives: at the highest dose activity change, negative = inhibition, hits mostly inhibitors | 0.2% of 360,000 active | AID 720542, 2013;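 further: potency means the concentration at half of the fitted maximal effect; 0% = vehicle wells and -100% = peptide control; nearly all actives have a fitted effect of over 45% in size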
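AMA1 (3D7) with his tag at 25 nM final met compounds first, then biotinylated RON2 peptide at 25 nM; detection used donor plus acceptor beads, 10 µg/mL apiece, read by AlphaScreen after 30 min at room temperature.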
Pf growth 96h = Primary qHTS for delayed death inhibitors of the malarial parasite plastid, 96 hour incubation; P. falciparum luciferase reporter growth, 96 h; Potency, µM (doses to about 28.7 µM), without a hit: at the highest dose activity change, negative = inhibition, most hits filed as inhibitors; 6.9% of 320,000 active; AID 504834, 2011; further: potency means the concentration at half of the fitted maximal effect; on the % scale 0 is the no-effect control and ±100 the full control effect
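96 h incubation, 37 C, 5% CO2, of luciferase-reporter P. falciparum-infected RBCs (2% hematocrit, 0.05% parasitemia final) with test compounds; endpoint luminescence.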
CHX counter = Cycloheximide Counterscreen for Small Molecule Inhibitors of Shiga Toxin. 12% of 300,000 active. cell reporter, cycloheximide protein synthesis inhibition counterscreen. max response, %. AID 2314, 2010; in the data active means max response mostly above about 13%, no sharp cut-off; inactive means mostly below about 14%; further: read at 38.3 µM for the half of the compounds with a filed dose; 0% is about no effect
Shiga toxin inh = A qHTS for Small Molecule Inhibitors of Shiga Toxin | Vero cells, Shiga toxin protein synthesis inhibition reporter | inhibition, % at 38.7 µM | 9.2% of 290,000 active; in the data active means inhibition mostly above about 28%, no sharp cut-off; inactive means mostly below about 43%; further: 0% is about no effect
HCV inhibitor = qHTS Assay for Inhibitors of Hepatitis C Virus (HCV) | Potency, µM (highest dose often 41.8 µM), inactives show at the highest dose activity change, negative = inhibition, most hits filed as inhibitors | 3.4% of 340,000 active | Huh7.5.1 HCVcc-Cre infection, luciferase reporter, 44 h | AID 651820, 2012; further: potency means the concentration at half of the fitted maximal effect; on the % scale 0 is the no-effect control and ±100 the full control effect
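Whole-lifecycle infectious HCVcc-Cre system; cells 1,000/well, compound then virus (~0.5 moi) added 4 h after plating, 44 h culture. Luciferase read 15 sec following 15 min substrate incubation, room temp.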
* marks the source's active call; other numbers are inactive results; i = inactive; ? = inconclusive; · = not tested or not shown; [ ] = remark or other dose. Compounds with a hit are over-represented: about 21% of the library has one in this group of screens. Unless noted, the call rests on the fitted dose curve; in most records, active means well fitted curve in the direction sought with a large enough effect; inconclusive means small, poorly fitted or top-dose-only effect, or another doubt; inactive means no such curve, though single readings can be large; an effect the other way counts as inactive or inconclusive.

SMILES	Pf growth 48h	AMA1 RON2 block	Pf growth 96h	CHX counter	Shiga toxin inh	HCV inhibitor
CCOC(=O)c1ccc(N/C=C/C(=O)c2ccc(OC)cc2)cc1	15%	6%	0%	1	1	4%
O=C(NC(=C(Cl)Cl)S(=O)(=O)c1ccc(Cl)cc1)c1ccccc1	-9%	-14%	9%	57*	90*	?
CC(C)N1CCN(Cc2nc(-c3ccccc3)cs2)CC1CCO (centres undefined)	32%	12%	4%	20*	24	-25%
Cc1ccc(C(=O)Nc2nc(C)c(C(=O)N(C)C)s2)o1	-3%	-7%	11%	37*	80*	11%
Cc1cc(C(O)c2ncc(-c3ccccc3C)[nH]2)ccc1F (centres undefined)	·	-8%	·	·	·	·
CCCN1CCC(C(=O)NC(c2ccc(Cl)cc2)c2ccsc2)CC1 (centres undefined)	·	-20%	·	·	·	·
CC#CCCc1nc2ccccc2c(=O)n1N	8%	-2%	-28%	-2	12	19%
Cc1ccc(O)c(C(=O)c2cnc3c(c2)COc2ccccc2-3)c1	4.1µM*	?	?	19	11	10µM*
Cc1nc(-c2ccc(Cl)cc2)sc1C1(C)CC(c2cccc(Cl)c2)=NO1 (centres undefined)	52%	-8%	88%	17*	32*	4%
Cc1cc(-c2nn(-c3ccccc3F)cc2CN2CCCC(C(N)=O)C2)c(C)s1 (centres undefined)	?	5%	?	-3	-15	10%
COc1ccc(N(CC(=O)N2CCN(c3ccc(Cl)cc3)CC2)S(=O)(=O)c2c(C)noc2C)cc1	?	-12%	?	-1	14	11µM*
COc1ccc(Cl)cc1NC(=O)CN(C)C(=O)/C=C/c1ccco1	·	-4%	·	·	·	-12%
Cc1cc(C)n(CCc2nc(-c3ccc(F)cc3)cs2)n1	?	20%	?	36*	78*	?
CCn1c(=O)n(CC(=O)Nc2cccc(OC)c2)c(=O)c2ccccc21	1%	10%	75%	11	19	-11%
O=C(Cn1cc([N+](=O)[O-])cn1)N1CCCc2ccccc21	10%	2%	i	28	53*	24%
O=C(N/N=C/c1c(O)ccc2ccccc12)c1ccc(CO)nc1	?	1%	23%	-1	3	11µM*
Cc1cc(=O)[nH]c(COc2ccccc2)n1	56%	-4%	·	3	-8	14%
CCc1ccc(CNC(=O)CCCn2c(=O)c3cccn3c3cccnc32)cc1	-6%	3%	-20%	16	8	10µM*
Cc1c(C(=O)N2C[C@@H](C)O[C@@H](C)C2)oc2c(F)cccc12	?	-7%	-5%	40*	70*	-11%
Cc1ccc(NC(=O)COC(=O)c2ccc(C)c(S(=O)(=O)N3CCOCC3)c2)cc1	25%	12%	0%	·	·	10%
CN(CC(=O)Nc1cccc(F)c1)CC(=O)Nc1cc(S(=O)(=O)N2CCOCC2)ccc1Cl	?	123%	-2%	·	·	11µM*
Cc1nc(C)n(CC(=O)N2CCCC(C(=O)c3cccc4ccccc34)C2)n1 (centres undefined)	0%	11%	?	14*	24	0%
C[C@H](O)C(=O)Nc1c(I)c(C(=O)NC(CO)CO)c(I)c(C(=O)NC(CO)CO)c1I	7%[12.8 µM]	·	6%[12.8 µM]	·	·	·
N#Cc1c2n(c(=S)n(-c3ccccn3)c1=O)CCCCC2	12%	16%	8%	16*	25	16%
O=S(=O)(c1ccc2ccccc2c1)N(CC(O)COCc1ccco1)c1ccccc1 (centres undefined)	-19%	-10%	-17%	22	44	-19%
O=C1NCCCc2nonc21	9%	0%	55%	-4	-17	-1%
CCCS(=O)(=O)Nc1cccc(-c2cn3c(n2)SCC3)c1	-7%	-2%	14%	-2	-3	3%
